# Data from PubChem BioAssay AID1159580 (chemical genetic matrix, 2015).
# In all, about 5,500 compounds went through this assay and about 2,000 (36%) were called active. About 18% were inconclusive and are not listed. Some of the results follow. A number with no mark means an inactive call. Rule as the data show it: active = normalized growth mostly below about 0.91 (no sharp cut-off); inconclusive = no clear call, values can overlap the other calls; inactive = mostly above about 0.92.
# Assay: chemical genetic growth profiling, strain panel (AID 1159580);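 also: tested at 20 µM; growth read once vehicle control cultures reached saturation at 30 °C; 1 = growth at the plate median or of vehicle wells; lower values mean less growth of the strain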
# Conditions: S. cerevisiae deletion strains, growth OD
smiles,measurement,setting,value
CC(=O)Oc1c(-c2ccccc2)oc2c(CC=C(C)C)c3c(c(OC(C)=O)c2c1=O)C=CC(C)(C)O3,normalized growth,"locus YAL021C, strain ccr4, active compounds read low",1.06
same,normalized growth,"locus YAL026C, strain drs2, active compounds read low",1.02
same,normalized growth,"locus YAL030W, strain snc1, active compounds read low",1.09 [resistant] (active)
same,normalized growth,"locus YBL061C, strain skt5, active compounds read low",1
same,normalized growth,"locus YBR009C, strain hhf1, active compounds read low",1.09
same,normalized growth,"locus YBR021W, strain FUR4, active compounds read low",1.05
same,normalized growth,"locus YBR023C, strain chs3, active compounds read low",1.01
same,normalized growth,"locus YBR171W, strain sec66, active compounds read low",1.01
same,normalized growth,"locus YBR229C, strain ROT2, active compounds read low",0.923
same,normalized growth,"locus YBR231C, strain swc5, active compounds read low",1.02
same,normalized growth,"locus YBR279W, strain paf1, active compounds read low",0.995
same,normalized growth,"locus YCL011C, strain gbp2, active compounds read low",1.09
same,normalized growth,"locus YCL016C, strain dcc1, active compounds read low",1.05
same,normalized growth,"locus YCL029C, strain bik1, active compounds read low",1.01
same,normalized growth,"locus YCL061C, strain MRC1, active compounds read low",1.02
same,normalized growth,"locus YCL069W, strain vba3, active compounds read low",1.01
same,normalized growth,"locus YCR088W, strain abp1, active compounds read low",1.01
same,normalized growth,"locus YDL005C, strain med2, active compounds read low",1.01
same,normalized growth,"locus YDL035C, strain GPR1, active compounds read low",0.875
same,normalized growth,"locus YDL040C, strain nat1, active compounds read low",1.09 [resistant] (active)
same,normalized growth,"locus YDL074C, strain BRE1, active compounds read low",0.93
same,normalized growth,"locus YDL101C, strain DUN1, active compounds read low",0.944
same,normalized growth,"locus YDL185W, strain tfp1, active compounds read low",1.07
same,normalized growth,"locus YDL192W, strain arf1, active compounds read low",1.01
same,normalized growth,"locus YDR001C, strain nth1, active compounds read low",1.01
same,normalized growth,"locus YDR069C, strain doa4, active compounds read low",1.01
same,normalized growth,"locus YDR101C, strain arx1, active compounds read low",1.09 [resistant] (active)
same,normalized growth,"locus YDR137W, strain rgp1, active compounds read low",1.03
same,normalized growth,"locus YDR159W, strain sac3, active compounds read low",0.982
same,normalized growth,"locus YDR162C, strain NBP2, active compounds read low",0.828 (active)
same,normalized growth,"locus YDR195W, strain ref2",0.986
same,normalized growth,"locus YDR297W, strain sur2, active compounds read low",1.04
same,normalized growth,"locus YDR318W, strain mcm21, active compounds read low",0.995
same,normalized growth,"locus YDR334W, strain swr1, active compounds read low",1
same,normalized growth,"locus YDR335W, strain msn5, active compounds read low",1.02
same,normalized growth,"locus YDR388W, active compounds read low",1.05
same,normalized growth,"locus YDR392W, strain spt3, active compounds read low",0.955
same,normalized growth,"locus YDR502C, strain sam2, active compounds read low",1.11 [resistant] (active)
same,normalized growth,"locus YEL003W, strain gim4, active compounds read low",1.03
same,normalized growth,"locus YEL037C, strain rad23, active compounds read low",1.01
same,normalized growth,"locus YEL061C, strain CIN8 (second series), active compounds read low",1.01
same,normalized growth,"locus YER015W, strain faa2, active compounds read low",1.08 [resistant] (active)
same,normalized growth,"locus YER016W, strain bim1, active compounds read low",1.1 [resistant] (active)
same,normalized growth,"locus YER110C, active compounds read low",1.11 [resistant] (active)
same,normalized growth,"locus YER111C, strain swi4, active compounds read low",1
same,normalized growth,"locus YER155C, strain BEM2 (second series), active compounds read low",1.05
same,normalized growth,"locus YER155C, strain BEM2, active compounds read low",1
same,normalized growth,"locus YER167W, strain BCK2, active compounds read low",0.917
same,normalized growth,"locus YFR010W, strain ubp6, active compounds read low",1
same,normalized growth,"locus YGL078C, strain dbp3, active compounds read low",1.04
same,normalized growth,"locus YGL086W, strain mad1, active compounds read low",0.993
same,normalized growth,"locus YGL167C, strain pmr1, active compounds read low",0.993
same,normalized growth,"locus YGL173C, strain kem1, active compounds read low",0.998
same,normalized growth,"locus YGL227W, strain vid30, active compounds read low",1.01
same,normalized growth,"locus YGL240W, strain doc1, active compounds read low",1
same,normalized growth,"locus YGL248W, strain PDE1, active compounds read low",0.845 (active)
same,normalized growth,"locus YGL253W, strain hxk2, active compounds read low",0.981
same,normalized growth,"locus YGR078C, strain PAC10, active compounds read low",0.898
same,normalized growth,"locus YGR135W, strain pre9, active compounds read low",1.1
same,normalized growth,"locus YGR252W, strain gcn5, active compounds read low",1.59 [resistant] (active)
same,normalized growth,"locus YHR013C, strain ard1, active compounds read low",0.989
same,normalized growth,"locus YHR027C, strain rpn1, active compounds read low",1.06
same,normalized growth,"locus YHR079C, strain IRE1 (second series), active compounds read low",1.06
same,normalized growth,"locus YHR094C, strain hxt1, active compounds read low",1.16 [resistant] (active)
same,normalized growth,"locus YHR129C, strain ARP1, active compounds read low",0.881 (active)
same,normalized growth,"locus YHR142W, strain chs7, active compounds read low",1.03
same,normalized growth,"locus YHR200W, strain rpn10, active compounds read low",1.09 [resistant] (active)
same,normalized growth,"locus YIL066C, strain RNR3, active compounds read low",0.788 (active)
same,normalized growth,"locus YIL073C, strain SPO22, active compounds read low",0.586 (active)
same,normalized growth,"locus YIL125W, strain kgd1, active compounds read low",1.03
same,normalized growth,"locus YIR030C, strain dcg1, active compounds read low",1.06
same,normalized growth,"locus YJL092W, strain hpr5, active compounds read low",1.01
same,normalized growth,"locus YJL095W, strain BCK1 (second series), active compounds read low",1.09 [resistant] (active)
same,normalized growth,"locus YJL095W, strain BCK1, active compounds read low",0.926
same,normalized growth,"locus YJL115W, strain asf1, active compounds read low",1
same,normalized growth,"locus YJL129C, strain trk1, active compounds read low",1.02
same,normalized growth,"locus YJL134W, strain LCB3, active compounds read low",0.948
same,normalized growth,"locus YJL154C, strain vps35, active compounds read low",1.02
same,normalized growth,"locus YJL164C, strain tpk1, active compounds read low",1.03
same,normalized growth,"locus YJL166W, strain qcr8, active compounds read low",1.04
same,normalized growth,"locus YJL168C, strain set2, active compounds read low",1.03
same,normalized growth,"locus YJL187C, strain SWE1 (second series), active compounds read low",0.885
same,normalized growth,"locus YJL187C, strain SWE1, active compounds read low",1.05
same,normalized growth,"locus YKL009W, strain mrt4, active compounds read low",1.04
same,normalized growth,"locus YKL068W, active compounds read low",1.01
same,normalized growth,"locus YKL085W, strain MDH1 (second series), active compounds read low",1
same,normalized growth,"locus YKL085W, strain MDH1, active compounds read low",1
same,normalized growth,"locus YKL160W, strain elf1, active compounds read low",1
same,normalized growth,"locus YKL190W, strain CNB1, active compounds read low",0.906 (active)
same,normalized growth,"locus YKR001C, strain vps1, active compounds read low",1.21 [resistant] (active)
same,normalized growth,"locus YKR026C, strain gcn3, active compounds read low",1
same,normalized growth,"locus YKR091W, strain srl3, active compounds read low",1.14 [resistant] (active)
same,normalized growth,"locus YLL001W, strain dnm1, active compounds read low",0.976
same,normalized growth,"locus YLL026W, active compounds read low",1.07 [resistant] (active)
same,normalized growth,"locus YLL041C, strain sdh2, active compounds read low",1.09 [resistant] (active)
same,normalized growth,"locus YLR027C, strain aat2, active compounds read low",1.03
same,normalized growth,"locus YLR039C, strain RIC1, active compounds read low",0.891
same,normalized growth,"locus YLR058C, strain SHM2, active compounds read low",0.891 (active)
same,normalized growth,"locus YLR102C, strain apc9, active compounds read low",1.06
same,normalized growth,"locus YLR221C, strain rsa3, active compounds read low",1.04
same,normalized growth,"locus YLR258W, strain gsy2, active compounds read low",1.03
same,normalized growth,"locus YLR262C, strain YPT6 (second series), active compounds read low",1.02
same,normalized growth,"locus YLR262C, strain YPT6, active compounds read low",0.874
same,normalized growth,"locus YLR268W, strain sec22, active compounds read low",1.05
same,normalized growth,"locus YLR320W, strain mms22, active compounds read low",0.999
same,normalized growth,"locus YLR330W, strain CHS5, active compounds read low",0.924
same,normalized growth,"locus YLR342W, strain FKS1, active compounds read low",1.05
same,normalized growth,"locus YLR357W, strain rsc2, active compounds read low",0.992
same,normalized growth,"locus YLR370C, strain arc18, active compounds read low",1.01
same,normalized growth,"locus YLR371W, strain rom2, active compounds read low",1.01
same,normalized growth,"locus YLR384C, strain iki3, active compounds read low",1.1 [resistant] (active)
same,normalized growth,"locus YLR418C, strain cdc73, active compounds read low",1.17 [resistant] (active)
same,normalized growth,"locus YML016C, strain PPZ1, active compounds read low",0.874 (active)
same,normalized growth,"locus YML032C, strain rad52, active compounds read low",1.14 [resistant] (active)
same,normalized growth,"locus YML120C, strain ndi1, active compounds read low",1.07
same,normalized growth,"locus YML124C, strain tub3, active compounds read low",1.07 [resistant] (active)
same,normalized growth,"locus YMR058W, strain fet3, active compounds read low",1.02
same,normalized growth,"locus YMR078C, strain ctf18, active compounds read low",1.14 [resistant] (active)
same,normalized growth,"locus YMR125W, strain sto1, active compounds read low",1.02
same,normalized growth,"locus YMR129W, active compounds read low",1.12 [resistant] (active)
same,normalized growth,"locus YMR205C, strain PFK2, active compounds read low",1.01
same,normalized growth,"locus YMR223W, strain ubp8, active compounds read low",1.05
same,normalized growth,"locus YMR231W, strain pep5, active compounds read low",1
same,normalized growth,"locus YMR307W, strain GAS1, active compounds read low",0.818
same,normalized growth,"locus YNL067W, strain RPL9B, active compounds read low",0.988
same,normalized growth,"locus YNL071W, strain lat1, active compounds read low",1.02
same,normalized growth,"locus YNL209W, strain ssb2, active compounds read low",1.05
same,normalized growth,"locus YNL233W, strain BNI4, active compounds read low",0.915
same,normalized growth,"locus YNL248C, strain rpa49, active compounds read low",0.984
same,normalized growth,"locus YNL250W, strain rad50, active compounds read low",1.03
same,normalized growth,"locus YNL271C, strain bni1, active compounds read low",1.04
same,normalized growth,"locus YNL298W, strain CLA4, active compounds read low",1.04
same,normalized growth,"locus YNL307C, strain MCK1, active compounds read low",1.03
same,normalized growth,"locus YNL322C, strain KRE1 (second series), active compounds read low",1.05
same,normalized growth,"locus YNR049C, strain mso1, active compounds read low",1.01
same,normalized growth,"locus YNR052C, strain pop2, active compounds read low",1.07
same,normalized growth,"locus YOL012C, strain htz1",0.869
same,normalized growth,"locus YOL147C, strain pex11, active compounds read low",1.09 [resistant] (active)
same,normalized growth,"locus YOR001W, strain rrp6, active compounds read low",1.01
same,normalized growth,"locus YOR061W, strain CKA2, active compounds read low",0.782 (active)
same,normalized growth,"locus YOR069W, strain VPS5, active compounds read low",0.935
same,normalized growth,"locus YOR070C, strain gyp1, active compounds read low",1.16 [resistant] (active)
same,normalized growth,"locus YOR080W, strain dia2, active compounds read low",1.03
same,normalized growth,"locus YOR083W, strain WHI5, active compounds read low",1.06
same,normalized growth,"locus YOR106W, strain vam3, active compounds read low",1.08
same,normalized growth,"locus YOR136W, strain idh2, active compounds read low",1.11 [resistant] (active)
same,normalized growth,"locus YOR144C, strain elg1, active compounds read low",1.08 [resistant] (active)
same,normalized growth,"locus YOR184W, strain ser1, active compounds read low",1.07
same,normalized growth,"locus YOR265W, strain rbl2, active compounds read low",1.05
same,normalized growth,"locus YOR270C, strain vph1, active compounds read low",0.972
same,normalized growth,"locus YOR290C, strain snf2, active compounds read low",1.03
same,normalized growth,"locus YOR316C, strain cot1, active compounds read low",1.07
same,normalized growth,"locus YPL051W, strain arl3, active compounds read low",0.976
same,normalized growth,"locus YPL078C, strain atp4, active compounds read low",1.03
same,normalized growth,"locus YPL106C, strain sse1, active compounds read low",1.02
same,normalized growth,"locus YPL240C, strain hsp82, active compounds read low",1.1 [resistant] (active)
same,normalized growth,"locus YPR119W, strain clb2, active compounds read low",1.05
same,normalized growth,"locus YPR141C, strain kar3, active compounds read low",1.09 [resistant] (active)
same,normalized growth,"locus YPR163C, strain tif3, active compounds read low",1.14 [resistant] (active)
same,normalized growth,"locus YPR167C, strain met16, active compounds read low",1
same,normalized growth,"strain wtn01, active compounds read low",1.03
